Measured values: the supplement of paper PMC6555819

Assays:
Experiment in all cases: PBM binding z-score (relative to random genomic background probes); higher = stronger binding; sequences stand for … in GC…GCGATTGACAGCGTAGAATGAAGG
[1] = test system: FXR:RXRa (NR concentration 270 nM, RXRa partner concentration 90 nM)
In short: (§1)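 Ligand-free nuclear receptor dimers were applied to custom Agilent 4×180K protein-binding microarrays whose double-stranded probes carried direct-repeat seeds, single-nucleotide variants, half-site ablations and random human genomic background sequences in 34-nt variable regions. Incubation lasted 1 h. Binding z-scores were computed against the random background probes from regression-normalized fluorescence.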

[2] = test system: LXRa:RXRa (NR concentration 270 nM, RXRa partner concentration 90 nM)
In short: as §1

[3] = test system: LXRa homodimer (NR concentration 270 nM)
In short: as §1

[4] = test system: LXRb:RXRa (NR concentration 270 nM, RXRa partner concentration 90 nM)
In short: as §1

[5] = test system: LXRb homodimer (NR concentration 270 nM)
In short: as §1

[6] = test system: PPARa:RXRa (NR concentration 270 nM, RXRa partner concentration 90 nM)
In short: as §1

[7] = test system: PPARg:RXRa (NR concentration 180 nM, RXRa partner concentration 90 nM)
In short: as §1

[8] = test system: PPARg:RXRa 270nM:90nM, anti-RXR (NR concentration 270 nM, RXRa partner concentration 90 nM)
In short: as §1

[9] = test system: PPARg:RXRa 30nM:10nM, anti-RXR (NR concentration 30 nM, RXRa partner concentration 10 nM)
In short: as §1

[10] = test system: PPARg:RXRa 90nM:30nM, anti-RXR (NR concentration 90 nM, RXRa partner concentration 30 nM)
In short: as §1

[11] = test system: PPARg:RXRa DBDmut IVT, anti-RXR (DBD mutation: RXRa K156A/R161A, NR concentration 270 nM, RXRa partner concentration 90 nM)
In short: as §1

[12] = test system: PPARg:RXRa IVT, anti-PPARg (NR concentration 270 nM, RXRa partner concentration 90 nM)
In short: as §1

[13] = test system: PPARg DBDmut:RXRa IVT, anti-PPARg (DBD mutation: PPARg1 K132A/R137A, NR concentration 270 nM, RXRa partner concentration 90 nM)
In short: as §1

[14] = test system: PPARg DBDmut IVT, anti-PPARg (DBD mutation: PPARg1 K132A/R137A, NR concentration 270 nM)
In short: as §1

[15] = test system: PPARg homodimer (NR concentration 180 nM)
In short: as §1

[16] = test system: PXR:RXRa (NR concentration 270 nM, RXRa partner concentration 90 nM)
In short: as §1

[17] = test system: PXR homodimer (NR concentration 270 nM)
In short: as §1

[18] = test system: RARa:RXR (NR concentration 270 nM, RXRa partner concentration 90 nM)
In short: as §1

[19] = test system: RARa homodimer (NR concentration 270 nM)
In short: as §1

[20] = test system: RARb:RXRa (NR concentration 270 nM, RXRa partner concentration 90 nM)
In short: as §1

Sequence | PBM binding z-score [1] | PBM binding z-score [2] | PBM binding z-score [3] | PBM binding z-score [4] | PBM binding z-score [5] | PBM binding z-score [6] | PBM binding z-score [7] | PBM binding z-score [8] | PBM binding z-score [9] | PBM binding z-score [10] | PBM binding z-score [11] | PBM binding z-score [12] | PBM binding z-score [13] | PBM binding z-score [14] | PBM binding z-score [15] | PBM binding z-score [16] | PBM binding z-score [17] | PBM binding z-score [18] | PBM binding z-score [19] | PBM binding z-score [20]
GCTGCTAGGTCAGTTTGGTCAGCTAACGGGTACG | 1.08 | 0.563 | -0.212 | 0.437 | 0.134 | 0.943 | 0.183 | 0.678 | -0.304 | 0.407 | 2.93 | 2 | -0.859 | -0.221 | 0.433 | 0.0587 | -0.275 | 0.504 | -0.322 | 3.1
ACTAGCAGGCCAAGGGTTACTCAAGATTAGTCCG | 0.239 | 2.23 | -0.412 | 0.935 | -0.494 | 2.61 | 4.88 | 5.61 | 4.58 | 5.71 | 0.518 | 2.14 | -0.596 | -0.597 | 0.215 | 0.27 | -0.411 | 1.05 | -0.361 | 0.894
AATACAGGGTCACAAGGCCAGAGTAGGTACGAAT | 6.89 | 5.61 | 1.21 | 4.47 | 1.18 | 5.99 | 7.38 | 6.69 | 3.96 | 5.46 | 3.6 | 5.38 | 1.96 | 1.5 | 1.69 | 4.03 | 0.719 | 4.97 | 1.18 | 4.6
TGAATGACGTTATAAGATCAGGGAACGTTGCAAA | -0.0798 | -0.0437 | -0.351 | -0.274 | -0.245 | -0.16 | 0.208 | 0.0909 | 0.775 | 0.526 | -1.22 | -0.257 | 1.11 | 0.502 | 0.0586 | -0.0188 | -0.13 | 0.166 | 0.18 | -0.286
CCTACTGGGCCAAAGGTCATTCATTCCAATGCTC | 4.99 | 5.4 | 5.18 | 5.18 | 1.33 | 6.7 | 12.2 | 10.6 | 10.6 | 11.8 | 5.26 | 6.63 | 2.52 | -0.185 | 4.56 | 5.58 | 2.49 | 6.3 | 1.85 | 4.46
CAAACTAAGTCACGAAAGGTCAAAGTCGAATGAC | 5.23 | 6.68 | 6.01 | 5.99 | 2.17 | 5.89 | 4.13 | 4.96 | 2.48 | 4.04 | 2.8 | 3.64 | 0.905 | 0.93 | 3.63 | 6.08 | 2.1 | 6.41 | 1.43 | 4.83
AGAACGATGGCACGCTGAGTTGATAGCAGAGTAG | -0.77 | -0.938 | -0.952 | -0.881 | -1.06 | -0.687 | 0.523 | -0.439 | -0.196 | -0.443 | -0.571 | -0.274 | 0.264 | -0.833 | 0.102 | -0.552 | -0.384 | -0.792 | -0.387 | -0.628
